# According to article PMC7862700, “An all-to-all approach to the identification of sequence-specific readers for epigenetic DNA modifications on cytosine”:
# How the values were obtained:
# Experiment in all cases: DAPPL (digital affinity profiling via proximity ligation, sequencing); 10 mM Tris-HCl pH 7.5, 50 mM NaCl, 1 mM DTT, 4% glycerol, room temperature, 30 min; GST-TFs on glutathione beads, 16-mer random dsDNA library, 0.1% formaldehyde crosslink after washing; high values mean tight binding
# Settings in all cases: protein: recombinant; tags: N-terminal GST; dsDNA, one strand shown
# ETV1 = ETV1 (Homo sapiens, UniProt P50549 1-477)
# ETV1, sequence (P50549 whole entry, the tested form may be a part): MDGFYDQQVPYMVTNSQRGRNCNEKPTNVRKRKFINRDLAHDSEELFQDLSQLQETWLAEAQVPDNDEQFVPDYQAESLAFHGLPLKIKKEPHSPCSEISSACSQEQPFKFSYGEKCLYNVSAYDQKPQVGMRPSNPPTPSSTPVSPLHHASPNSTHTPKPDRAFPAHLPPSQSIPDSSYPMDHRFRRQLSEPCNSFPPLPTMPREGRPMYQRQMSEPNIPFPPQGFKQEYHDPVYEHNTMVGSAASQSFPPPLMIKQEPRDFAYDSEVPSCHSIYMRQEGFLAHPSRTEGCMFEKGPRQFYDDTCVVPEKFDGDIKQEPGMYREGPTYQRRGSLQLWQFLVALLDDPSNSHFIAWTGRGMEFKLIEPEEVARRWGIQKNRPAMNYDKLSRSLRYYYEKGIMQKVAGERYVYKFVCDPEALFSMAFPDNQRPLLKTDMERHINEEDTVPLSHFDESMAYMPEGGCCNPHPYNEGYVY
# How it was run: (§1)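 A tag-only sample was pooled with DNA-barcoded human transcription factors that had been expressed in yeast as GST fusions and captured on glutathione beads. The pools were incubated for 30 min at room temperature with 200 nmole of a random double-stranded 16-mer DNA library in Tris/NaCl/DTT/glycerol buffer, then washed, crosslinked with 0.1% formaldehyde, proximity-ligated (BsaI/T4 ligase, 1 h, 37 °C), PCR-amplified and sequenced on an Illumina NextSeq500. Binding signal is each hexamer's read frequency for a factor divided by its frequency for the tag-only sample.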
# ERF = molecular target: T1, ERF (Homo sapiens, UniProt P50548 1-548)
# T1 sequence: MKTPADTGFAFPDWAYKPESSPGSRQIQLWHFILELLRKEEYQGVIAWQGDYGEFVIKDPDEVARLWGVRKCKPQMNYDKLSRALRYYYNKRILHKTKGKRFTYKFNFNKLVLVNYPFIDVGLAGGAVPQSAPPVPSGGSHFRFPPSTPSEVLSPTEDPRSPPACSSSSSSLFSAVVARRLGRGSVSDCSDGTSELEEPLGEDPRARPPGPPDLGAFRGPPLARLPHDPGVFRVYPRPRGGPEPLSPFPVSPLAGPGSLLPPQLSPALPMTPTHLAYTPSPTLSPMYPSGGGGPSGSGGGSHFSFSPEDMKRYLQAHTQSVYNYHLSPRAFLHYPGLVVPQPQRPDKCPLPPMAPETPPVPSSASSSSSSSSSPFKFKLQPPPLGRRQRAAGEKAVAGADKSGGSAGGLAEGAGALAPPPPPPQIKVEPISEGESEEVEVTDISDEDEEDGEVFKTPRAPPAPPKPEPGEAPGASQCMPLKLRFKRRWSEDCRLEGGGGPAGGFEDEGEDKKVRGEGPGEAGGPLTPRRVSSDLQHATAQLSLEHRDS
# How it was run: as §1
# ETV3L = molecular target: T2, ETV3L (Homo sapiens, UniProt Q6ZN32 1-361)
# T2 sequence: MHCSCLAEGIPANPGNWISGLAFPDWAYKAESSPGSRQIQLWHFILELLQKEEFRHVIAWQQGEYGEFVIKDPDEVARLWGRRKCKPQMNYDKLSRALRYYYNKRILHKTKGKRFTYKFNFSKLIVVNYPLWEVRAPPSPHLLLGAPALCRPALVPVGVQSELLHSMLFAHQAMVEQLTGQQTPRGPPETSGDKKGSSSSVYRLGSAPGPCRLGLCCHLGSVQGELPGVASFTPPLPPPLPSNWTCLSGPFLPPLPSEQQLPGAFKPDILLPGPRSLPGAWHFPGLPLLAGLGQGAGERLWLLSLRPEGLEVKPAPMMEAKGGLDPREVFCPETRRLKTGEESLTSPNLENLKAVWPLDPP
# How it was run: as §1
# ETS2 = molecular target: T3, ETS2 (Homo sapiens, UniProt P15036 1-469)
# T3 sequence: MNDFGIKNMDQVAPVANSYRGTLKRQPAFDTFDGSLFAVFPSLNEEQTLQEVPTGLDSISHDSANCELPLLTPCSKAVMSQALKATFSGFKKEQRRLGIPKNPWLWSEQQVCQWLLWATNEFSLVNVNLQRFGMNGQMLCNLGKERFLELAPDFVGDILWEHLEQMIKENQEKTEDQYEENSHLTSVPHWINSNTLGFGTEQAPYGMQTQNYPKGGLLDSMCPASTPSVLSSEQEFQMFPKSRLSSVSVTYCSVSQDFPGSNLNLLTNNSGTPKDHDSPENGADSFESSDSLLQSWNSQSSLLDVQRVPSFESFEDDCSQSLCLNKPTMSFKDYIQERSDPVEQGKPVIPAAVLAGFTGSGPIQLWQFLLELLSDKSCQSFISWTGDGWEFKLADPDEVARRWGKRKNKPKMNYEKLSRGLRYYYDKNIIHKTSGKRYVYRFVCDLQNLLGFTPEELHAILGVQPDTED
# How it was run: as §1
# SPDEF = molecular target: T4, SPDEF (Homo sapiens, UniProt O95238 1-335)
# T4 sequence: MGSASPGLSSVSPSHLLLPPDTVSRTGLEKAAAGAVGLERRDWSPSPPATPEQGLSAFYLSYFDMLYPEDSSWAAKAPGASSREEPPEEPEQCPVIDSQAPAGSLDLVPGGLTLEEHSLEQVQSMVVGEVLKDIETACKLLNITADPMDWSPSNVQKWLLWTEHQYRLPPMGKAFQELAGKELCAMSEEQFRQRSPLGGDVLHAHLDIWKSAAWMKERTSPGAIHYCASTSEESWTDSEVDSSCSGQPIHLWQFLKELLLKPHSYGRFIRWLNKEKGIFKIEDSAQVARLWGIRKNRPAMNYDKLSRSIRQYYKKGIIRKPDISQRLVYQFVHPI
# How it was run: as §1
# ETV7 = molecular target: T5, ETV7 (Homo sapiens, UniProt Q9Y603 1-341)
# T5 sequence: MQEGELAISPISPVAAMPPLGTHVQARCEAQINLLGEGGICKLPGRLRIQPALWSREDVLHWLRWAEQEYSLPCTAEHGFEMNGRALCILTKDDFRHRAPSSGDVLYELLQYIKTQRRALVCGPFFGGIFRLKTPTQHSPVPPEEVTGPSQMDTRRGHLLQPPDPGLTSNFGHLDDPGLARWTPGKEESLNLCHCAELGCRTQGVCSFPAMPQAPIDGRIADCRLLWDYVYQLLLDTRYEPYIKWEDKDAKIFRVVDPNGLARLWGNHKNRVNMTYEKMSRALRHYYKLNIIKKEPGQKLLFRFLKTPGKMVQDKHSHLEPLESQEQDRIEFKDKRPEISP
# How it was run: as §1
# ELF5 = molecular target: T6, ELF5 (Homo sapiens, UniProt Q9UKW6-2 1-255)
# T6 sequence: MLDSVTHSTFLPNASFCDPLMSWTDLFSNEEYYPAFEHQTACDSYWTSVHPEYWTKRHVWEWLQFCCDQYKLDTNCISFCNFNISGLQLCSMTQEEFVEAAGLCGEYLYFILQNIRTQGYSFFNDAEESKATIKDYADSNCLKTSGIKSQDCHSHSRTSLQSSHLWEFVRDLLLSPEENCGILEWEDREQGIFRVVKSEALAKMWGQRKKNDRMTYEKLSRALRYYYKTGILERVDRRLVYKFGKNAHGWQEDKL
# How it was run: as §1
# ETV3 = molecular target: T7, ETV3 (Homo sapiens, UniProt P41162-2 1-143)
# T7 sequence: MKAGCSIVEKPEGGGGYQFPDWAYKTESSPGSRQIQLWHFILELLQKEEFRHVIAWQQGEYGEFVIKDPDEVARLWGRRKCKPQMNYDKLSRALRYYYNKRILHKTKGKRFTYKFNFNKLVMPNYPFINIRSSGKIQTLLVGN
# How it was run: as §1
# ETV6 = ETV6 (Homo sapiens, UniProt P41212 1-452)
# ETV6, sequence (P41212 whole entry): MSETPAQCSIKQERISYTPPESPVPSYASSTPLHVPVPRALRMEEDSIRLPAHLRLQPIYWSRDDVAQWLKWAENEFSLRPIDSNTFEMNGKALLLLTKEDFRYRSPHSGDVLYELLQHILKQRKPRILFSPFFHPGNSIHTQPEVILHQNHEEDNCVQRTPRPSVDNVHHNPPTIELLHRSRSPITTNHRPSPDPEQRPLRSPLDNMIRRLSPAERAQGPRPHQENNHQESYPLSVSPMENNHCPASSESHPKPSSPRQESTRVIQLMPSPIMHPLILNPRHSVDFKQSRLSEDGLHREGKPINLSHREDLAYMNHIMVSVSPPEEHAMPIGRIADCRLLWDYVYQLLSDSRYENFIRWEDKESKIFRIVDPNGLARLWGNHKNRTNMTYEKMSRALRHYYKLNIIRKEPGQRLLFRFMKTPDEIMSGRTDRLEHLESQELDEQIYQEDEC
# How it was run: as §1
sequence,measurement,setting,value
CCGAAA,binding signal,ETV1,"1.23 fold enrichment (6-mer frequency, TF over GST control)"
same,binding signal,ERF,"1.22 fold enrichment (6-mer frequency, TF over GST control)"
same,binding signal,ETV3L,"1.2 fold enrichment (6-mer frequency, TF over GST control)"
same,binding signal,ETS2,"1.22 fold enrichment (6-mer frequency, TF over GST control)"
same,binding signal,SPDEF,"1.17 fold enrichment (6-mer frequency, TF over GST control)"
same,binding signal,ETV7,"1.24 fold enrichment (6-mer frequency, TF over GST control)"
same,binding signal,ELF5,"1.18 fold enrichment (6-mer frequency, TF over GST control)"
same,binding signal,ETV3,"1.19 fold enrichment (6-mer frequency, TF over GST control)"
same,binding signal,ETV6,"1.28 fold enrichment (6-mer frequency, TF over GST control)"
